Source: PubChem BioAssay AID485270 (The Scripps Research Institute Molecular Screening Center, 2010)
In all, about 330,000 compounds went through this assay and about 5,800 (1.8%) were called active. The sample as a whole holds a higher share of actives than the screen did. Unmarked numbers belong to inactive results. Rule as the data show it: active = inhibition mostly above about 38% (no sharp cut-off); inactive = mostly below about 40%.

molecular target: Orexin/Hypocretin receptor type 1 (Homo sapiens) (UniProt O43613); experiment: antagonists of human orexin 1 receptor (OX1R) (AID 485270); conditions: OX1R-expressing cells, FRET antagonist read-out; at 6.6 µM; stronger effect = higher value;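 also: 0% = agonist challenge alone and 100% = reference antagonist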
Sequence (O43613 whole entry, looked up): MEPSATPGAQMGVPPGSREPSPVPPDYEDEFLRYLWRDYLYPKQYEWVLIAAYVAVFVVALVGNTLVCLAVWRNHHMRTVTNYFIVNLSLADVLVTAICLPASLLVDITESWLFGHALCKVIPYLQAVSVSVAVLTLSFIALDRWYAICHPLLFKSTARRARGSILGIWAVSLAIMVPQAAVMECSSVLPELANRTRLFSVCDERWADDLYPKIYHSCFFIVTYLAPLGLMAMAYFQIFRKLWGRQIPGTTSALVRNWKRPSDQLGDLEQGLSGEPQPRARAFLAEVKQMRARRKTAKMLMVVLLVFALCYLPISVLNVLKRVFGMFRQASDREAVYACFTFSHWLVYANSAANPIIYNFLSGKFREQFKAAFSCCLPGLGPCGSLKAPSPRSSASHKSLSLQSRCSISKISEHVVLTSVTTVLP

SMILES | inhibition
O=C(Cc1ccccc1)N1CCN(C2CCCCCC2)CC1 | -3.88%
CN1CCN(Cc2ccc(OC(F)(F)F)cc2)CC1 | 2.95%
O=C1N=c2ccccc2=C/C1=C\c1c(O)[nH]c(=S)[nH]c1=O | 42.6%
CCN(CC)c1ccc([N+](=O)[O-])c2cccnc12 | 28.8%
CCOCCc1c(O)[nH]c(=S)[nH]c1=O | -2.14%
O=c1[nH]c(CN2CC=C(c3ccccc3)CC2)nc2scc(-c3cccs3)c12 | 7.54%
O=C(N/N=C/c1c(O)n(C2CC2)c(=S)[nH]c1=O)c1ccccc1Cl | 16.5%
COc1cccc(-c2nc3ccc(N4CCN(C)CC4)cc3[nH]2)c1 | 20.4%
CN1CCN(c2cc(N3CCNCC3)ccc2[N+](=O)[O-])CC1 | 61% (active)
O=C(CSC1c2ccccc2-c2ccccc21)N/N=C/c1ccccc1 | 53.4%
O=C(N/N=C/c1c(O)n(C2CC2)c(=S)[nH]c1=O)c1ccccc1 | 48.4% (active)
CNC(=O)Nc1ccc(C(O)(C(=O)OC)C(F)(F)F)cc1 (stereo not given) | 1.75%
O=C(N/N=C/c1c(O)n(Cc2ccccc2)c(=O)[nH]c1=O)c1ccccc1 | 20.1%
CC(=O)Nc1ccc(C(=O)C(Cc2ccccc2)N(C)C)cc1 (stereo not given) | 4.57%
COc1ccccc1N=Nc1c(O)[nH]c(=S)[nH]c1=O | 55.9% (active)
Cc1cccc2c(CCN)c[nH]c12 | 13.2%
COc1ccc2c(c1O)-c1cccc3c1[C@@H](C2)N(C)CC3 | 21.8%
Cc1nc2ccc(N3CCN(C)CC3)cc2nc1C | 36.4%
CN(c1ccccc1)c1ccc([N+](=O)[O-])c2nonc12 | 73.5% (active)
CCN1CCN(c2ccc([N+](=O)[O-])cc2C#N)CC1 | 30.8%
